Measurements from the antibiotic and cytotoxicity screens of Wong et al. (2023).
The whole screen tested about 39,000 compounds, of which about 500 (1.3%) were called active. The entries come from a sample that favours actives as a whole.

tested on: S. aureus RN4220; experiment: growth inhibition call (relative growth <= 0.2); conditions: 50 µM

Growth inhibition call, active:
CCCc1c(SCCCOc2ccc(C(C)=O)c(OCCCC(=O)O)c2CCC)ccc(C(C)=O)c1O
Cc1cccnc1[C@@H](NC(=O)C1CCN(CCOc2ccc(Cl)cc2Cl)CC1)c1ccc(Cl)cc1
O=C(C[C@@H]1CC[C@@H]2[C@H](COC[C@@H](O)CN2C(=O)Nc2ccc(C(F)(F)F)cc2)O1)NCCc1ccncc1
CC1(C)S[C@H]2[C@@H](NC(=O)[C@@H](NC(=O)N3CCN(S(C)(=O)=O)C3=O)c3ccccc3)C(=O)N2[C@@H]1C(=O)O
C[C@H]1c2cccc(O)c2C(=O)C2=C(O)[C@]3(O)C(=O)[C@@H](C(N)=O)C(=O)[C@@H](N(C)C)[C@@H]3[C@@H](O)[C@@H]21
CN(C(=O)CN(CCO)CC(=O)N(C)C(C)(C)Cc1ccccc1)C(C)(C)Cc1ccccc1
CN(CCCCCCCCCCN(C)C(=O)Oc1cccc([N+](C)(C)C)c1)C(=O)Oc1cccc([N+](C)(C)C)c1
FC(F)(F)c1ccc(CSc2c[nH]c3ccccc23)cc1
Oc1ccc(C2(c3ccccc3F)CCC(F)(F)CC2)cc1
C=C[C@]1(C)C[C@@H](OC(=O)CS[C@@H]2C[C@H]3CC[C@@H](C2)N3C)[C@]2(C)[C@H](C)CC[C@]3(CCC(=O)[C@H]32)[C@@H](C)[C@@H]1O
CCCC[P+](CCCC)(CCCC)Cc1ccc(NC(=O)[C@@H](Cc2ccc3ccccc3c2)N=C(NC2CCCCC2)NC2CCCCC2)cc1
O=C(C[C@@H]1CC[C@@H]2[C@H](COC[C@@H](O)CN2C(=O)Nc2cccc(Cl)c2)O1)NCc1ccccc1F
CCC1OC(=O)C(C)C(OC2CC(C)(OC)C(O)C(C)O2)C(C)C(OC2OC(C)CC(N(C)C)C2O)C(C)(OC)CC(C)C(=O)C(C)C(O)C1(C)O (configuration not stated)
[N-]=[N+]=NCCOCCNC(=O)CCCOc1ccc(CS(=O)c2nnc(-c3ccc(F)cc3)o2)nc1 (configuration not stated)
COc1ccc2c(c1)n(CCN)c(=O)n2C(=O)[C@@H]1C[C@H](C)CC[C@H]1C(C)C
CC(=O)Oc1ccccc1C(=O)Nc1ncc([N+](=O)[O-])s1
N[C@@H](C(=O)N[C@@H]1C(=O)N2C(C(=O)O)=C(Cl)CC[C@H]12)c1ccccc1

Growth inhibition call, inactive:
COCCn1cc2c(n1)[C@H](CNC(=O)CS(C)(=O)=O)OCC2
C[C@H]1CCCCO[C@H](CN(C)S(=O)(=O)c2ccc(Cl)cc2)[C@@H](C)CN([C@@H](C)CO)C(=O)c2cc(NC(=O)Nc3ccc4c(c3)OCO4)ccc2O1
C[C@@H]1CCCCO[C@H](CN(C)S(=O)(=O)c2cn(C)cn2)[C@H](C)CN([C@H](C)CO)C(=O)c2cc(NS(=O)(=O)c3ccccc3)ccc2O1
C[C@@H]1CN([C@H](C)CO)C(=O)c2cc(NC(=O)NC3CCCCC3)ccc2O[C@@H](C)CCCCO[C@@H]1CN(C)S(=O)(=O)c1cccs1
COc1ccc(NC(=O)Nc2cccc3c2O[C@H](CN(C)Cc2ccc(-c4ccccc4)cc2)[C@H](C)CN([C@H](C)CO)C3=O)cc1
C[C@H](CO)N1C[C@H](C)[C@H](CN(C)Cc2cncnc2)Oc2ncc(C#C[C@@H](C)O)cc2C1=O
COc1cc(C2c3cc4c(cc3C(OC3OC5COC(C)OC5C(O)C3O)C3COC(=O)C23)OCO4)cc(OC)c1O (configuration not stated)
C[C@H]1CN([C@@H](C)CO)C(=O)c2cc(NS(C)(=O)=O)ccc2O[C@H]1CN(C)S(=O)(=O)c1ccccc1
CO[C@@]1(NC(=O)[C@@H](C(=O)O)c2ccc(O)cc2)C(=O)N2C(C(=O)O)=C(CSc3nnnn3C)CO[C@@H]21
C[C@@H]1CN([C@H](C)CO)C(=O)c2cc(C#Cc3ccccc3F)cnc2O[C@H]1CN(C)S(=O)(=O)c1ccccc1
C[C@H]1CN([C@@H](C)CO)C(=O)CCCn2cc(nn2)CO[C@@H]1CN(C)C(=O)Nc1ccc(C(F)(F)F)cc1
O=c1cc(CN2CC[C@H](N3CCOCC3)[C@H](CCCO)C2)nc2c(O)cccn12
CO[C@@H]1CN(C)C(=O)c2ccc(NS(=O)(=O)CC(F)(F)F)cc2OC[C@@H](C)N(C(=O)c2ccc3c(c2)OCO3)C[C@H]1C
C[C@H]1CN([C@@H](C)CO)C(=O)Cc2cc(NC(=O)Nc3ccc(F)cc3)ccc2O[C@H]1CN(C)S(=O)(=O)c1cn(C)cn1
CCCN(C)C[C@H]1OCCCC[C@@H](C)Oc2ccc(NC(=O)Nc3ccc(C(F)(F)F)cc3)cc2C(=O)N([C@@H](C)CO)C[C@H]1C
C[C@@H]1CCCCO[C@H](CN(C)Cc2ccc(C(F)(F)F)cc2)[C@H](C)CN([C@@H](C)CO)C(=O)c2cc(N(C)C)ccc2O1
O=C(O)c1ccnc(N2CC(O)(c3ccc(OCc4c(-c5c(Cl)cccc5Cl)noc4C4CC4)cc3Cl)C2)c1
O=C(CCCCCCC(=O)Nc1ccccc1)NO
Cc1cn([C@@H]2C[C@H](O)[C@@H](CO)O2)c(=O)[nH]c1=O
COc1cc(/C=C/c2cc(/C=C/c3ccc(O)c(OC)c3)n(Cc3ccc4c(c3)OCO4)c(=S)n2)ccc1O
Cc1noc(C)c1NC(=O)N(C)C[C@@H]1Oc2cc(Br)ccc2S(=O)(=O)N([C@@H](C)CO)C[C@H]1C
Cc1cccnc1[C@@H](NC(=O)C1CCN(Cc2ccc(Oc3ccccc3)cc2)CC1)c1ccc(F)cc1
COC(=O)c1c2oc(c1C(=O)OC)C(=O)N[C@H](Cc1ccccc1)Cn1cc(nn1)[C@@H](Cc1ccccc1)NC(=O)N[C@@H](COC(=O)NCCCCCC(=O)NO)CC2
C[C@H]1CN([C@@H](C)CO)S(=O)(=O)c2ccc(C#Cc3ccccc3)cc2O[C@H]1CN(C)C(=O)c1ccccn1
O=C1O[C@@H](c2ccccc2)[C@@H](c2ccccc2)N2[C@@H](c3ccccc3OCCO)[C@]3(C(=O)Nc4ccc(C#CC5=CCCCC5)cc43)[C@@H](C(=O)O)[C@H]12
CC(C)NC(=O)Nc1ccc2c(c1)C(=O)N([C@H](C)CO)C[C@@H](C)[C@@H](CN(C)Cc1ccc(Cl)c(Cl)c1)OCCCC[C@H](C)O2
C[C@H](CO)N1C[C@H](C)[C@H](CN(C)Cc2ccc(Oc3ccccc3)cc2)Oc2ccc(NS(=O)(=O)c3ccc(F)cc3)cc2CC1=O
C[C@H](CO)N1C[C@H](C)[C@H](CN(C)S(C)(=O)=O)Oc2ncc(C#CCN(C)C)cc2C1=O
C[C@@H]1CCCCO[C@@H](CN(C)S(=O)(=O)c2ccccc2)[C@@H](C)CN([C@H](C)CO)C(=O)c2cc(NS(=O)(=O)c3ccc(Cl)cc3)ccc2O1
CC(C)(C)OC(=O)C[C@@H]1CC=CC[C@@H](CC(=O)NCCO)C(=O)N[C@@H](Cc2ccccc2)COC1=O
COCC(=O)N1C[C@@H](C)[C@@H](OC)CN(C)C(=O)c2cc(NC(=O)Nc3cccc(F)c3)ccc2OC[C@H]1C
CCCNC(=O)N1C[C@@H](O)COC[C@H]2O[C@H](CC(=O)NCCCN3CCOCC3)CC[C@@H]21
C[C@@H](O)[C@@H](O)[C@@H](O)C/C=N/NC(=O)CCCCCCC(=O)NO
CC(C)NC(=O)N(C)C[C@@H]1Oc2ccc(NS(=O)(=O)c3cccs3)cc2CC(=O)N([C@@H](C)CO)C[C@@H]1C
O=c1[nH]c(=O)n(C2CC(O)C(CO)O2)cc1F (configuration not stated)
C[C@@H]1CN([C@H](C)CO)C(=O)c2cccc(NC(=O)Nc3ccc(C(F)(F)F)cc3)c2O[C@H]1CN(C)CC1CCCCC1
CS(=O)(=O)N1C[C@@H](O)COC[C@H]2O[C@H](CC(=O)NCc3ccccc3)CC[C@@H]21
C[C@@H]1CN([C@H](C)CO)C(=O)c2cc(NC(=O)NC3CCCCC3)ccc2O[C@@H]1CN(C)Cc1ccc(Cl)c(Cl)c1
N=C(N=C(N)N)Nc1cc(-c2cccs2)n[nH]1
CCO[C@@H]1OC(C(=O)N2CCOCC2)=C[C@H](c2ccccc2)[C@H]1CCCOC(=O)NCCCCCC(=O)NO
O=C(C[C@@H]1CC[C@H]2[C@@H](COC[C@@H](O)CN2C(=O)Nc2ccc(Cl)cc2)O1)NCCc1ccncc1
COCCOC(=O)N1C(=O)[C@@]2(c3cc(C#CC4=CCCCC4)ccc31)[C@H](C(=O)N1CCN(c3ncccn3)CC1)[C@H]1C(=O)O[C@H](c3ccccc3)[C@H](c3ccccc3)N1[C@@H]2c1ccc(OCCO)cc1
Cc1cccc(OC[C@@H](O)CN)c1
C[N+](C)(CCOc1ccccc1)Cc1ccccc1.O=C([O-])c1cc2ccccc2cc1O
C[N+](C)(C)CCCCCCNC(=O)[C@H]1C[C@H]2C(=O)N[C@@H](CCCC[N+](C)(C)C)C(=O)N2[C@H]1c1ccc(O)cc1
C[C@H]1CN([C@@H](C)CO)C(=O)c2cc(C3=CCCC3)cnc2O[C@H]1CN(C)C(=O)Nc1ccc(C(F)(F)F)cc1
C[C@@H]1CN([C@@H](C)CO)S(=O)(=O)c2ccc(Br)cc2O[C@H]1CN(C)S(=O)(=O)c1ccc(F)cc1
C[C@@H]1CN([C@@H](C)CO)C(=O)c2cc(NC(=O)NC3CCCCC3)ccc2O[C@H]1CN(C)Cc1ccc(C(=O)Nc2ccccc2N)cc1
C=CCOC(=O)[C@H]1[C@@H]2C(=O)O[C@@H](c3ccccc3)[C@@H](c3ccccc3)N2[C@@H](c2ccc(OCCOC(=O)[C@H]3C[C@H]4C(=O)N[C@@H](CC(C)C)C(=O)N4[C@H]3c3cccc(OCCO)c3)cc2)[C@]12C(=O)Nc1ccc(I)cc12
Cc1noc(C)c1S(=O)(=O)Nc1ccc2c(c1)C(=O)N([C@@H](C)CO)C[C@H](C)[C@@H](CN(C)Cc1ccc3c(c1)OCO3)O2
COC(=O)[C@H](Cc1ccc(-n2cc(C(=O)NO)nn2)cc1)N1C[C@](C)(OC)O[C@@H](Cc2ccccc2)[C@H]1/C=C/C1CC1
COCC(=O)N1CC[C@]2(CC1)CN([C@H](CO)c1c2c2ccc(cc2n1C)OC)C(=O)Cc1ccccc1
C[C@@H]1CN([C@@H](C)CO)C(=O)c2cc(NS(=O)(=O)c3ccc(Cl)cc3)ccc2O[C@@H](C)CCCCO[C@@H]1CN(C)Cc1ccccc1
O=C(C[C@@H]1CC[C@H]2[C@@H](COC[C@H](O)CN2S(=O)(=O)c2ccccc2)O1)N1CCOCC1
COc1ccc(O)cc1
